Assay outcomes deposited in PubChem by National Center for Advancing Translational Sciences (NCATS).
HttQ103 aggreg – qHTS Multiplex Assay to Identify Dual Action Probes in a Cell Model of Huntington: Aggregate Formation (GFP). PC12 HttQ103-GFP aggregates, Acumen cytometry, 40 h. Potency, µM (doses to about 46.1 µM), most hits filed as inhibitors. hit rate 1.1% among 220,000. AID 1688, 2009; also: nearly all actives have a fitted effect of over 60% in size
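Inducible Q103 Huntingtin exon 1–GFP PC12 line, 1500 cells/well in phenol red free DMEM with 5% equine and 5% calf serum. Tebufenozide 100 nM induced expression; compounds titrated; aggregates quantified by cytometry.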
IMPase inh – qHTS Assay for Identifying the Cell-Membrane Permeable IMPase Inhibitors | AID 901, 2007 | inhibition (IP1 accumulation), % at 46.1 µM | CHO-M1 cells, IP1 accumulation, HTRF TR-FRET ratio | Inositol monophosphatase 1 (Rattus norvegicus), P97697 | 120,000 tested, under 10 active; active = well fitted curve in the direction sought with a large enough effect in the signal ratio, not every such curve was filed as active; inconclusive = small, poorly fitted or top-dose-only effect, or a change in a side signal; inactive = no such curve, though single readings can be large or run the other way; the % refers to the signal ratio;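 also: cells stimulated with carbachol in lithium chloride buffer; higher means more IMPase inhibition seen as more IP1 and lower FRET ratio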
Target sequence (P97697 whole entry, looked up): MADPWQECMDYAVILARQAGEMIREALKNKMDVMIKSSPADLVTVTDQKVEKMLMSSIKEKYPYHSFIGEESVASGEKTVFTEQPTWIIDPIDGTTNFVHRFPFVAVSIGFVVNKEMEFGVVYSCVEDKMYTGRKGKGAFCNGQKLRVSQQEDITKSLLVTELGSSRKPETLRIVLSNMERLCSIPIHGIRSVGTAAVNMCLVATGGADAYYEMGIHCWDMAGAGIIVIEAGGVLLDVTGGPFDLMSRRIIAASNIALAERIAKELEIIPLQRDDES
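In this qHTS, compounds (final up to 46 uM) act on CHO-M1 cells that are then activated through the M1 receptor with carbachol, in pH 7.4 buffer containing 50 mM LiCl, for 30 min. IP1 accumulation is quantified by the IP-One immunoassay.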
HPGD inh – qHTS Assay for Inhibitors of HPGD (15-Hydroxyprostaglandin Dehydrogenase). 15-hydroxyprostaglandin dehydrogenase [NAD(+)] (Homo sapiens), P15428. purified HPGD, NADH fluorescence kinetic, PGE2 substrate. Potency, µM, hits mostly inhibitors. hit rate 4.3% among 150,000; active = well fitted inhibition curve with a large enough effect, not every such curve was filed as active; inconclusive = small, poorly fitted or top-dose-only effect, or another doubt; inactive = no such curve, though single readings can be large or run the other way
Target sequence (P15428 whole entry, looked up): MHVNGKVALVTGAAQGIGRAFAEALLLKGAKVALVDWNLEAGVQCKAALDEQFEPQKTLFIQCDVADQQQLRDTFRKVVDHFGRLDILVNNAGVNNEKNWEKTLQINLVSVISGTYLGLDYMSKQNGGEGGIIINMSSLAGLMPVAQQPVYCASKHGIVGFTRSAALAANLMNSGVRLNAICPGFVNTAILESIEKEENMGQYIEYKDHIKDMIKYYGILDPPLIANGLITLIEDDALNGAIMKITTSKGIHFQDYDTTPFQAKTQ
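NADH formation kinetics: reaction with 30 uM PGE2 and 1 mM NAD+ (final), 20 nM enzyme, Tris-HCl pH 8 with Tween 20, after 15 min compound preincubation at room temperature. Fluorescence change, last versus first of five reads.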
ALDH1A1 block – qHTS Assay for Inhibitors of Aldehyde Dehydrogenase 1 (ALDH1A1); Potency, µM (doses to about 75.3 µM), usual class: inhibitors; hit rate 7.3% among 220,000; AID 1030, 2008; Purified ALDH1A1, NADH fluorescence, propionaldehyde substrate; active = well fitted inhibition curve with a large enough effect, not every such curve was filed as active; inconclusive = small, poorly fitted or top-dose-only effect, or another doubt; inactive = no such curve, though single readings can be large or run the other way
HTT ATP protect – qHTS Multiplex Assay to Identify Dual Action Probes in a Cell Model of Huntington: Cytoprotection (ATP). Potency, µM (highest dose often 56.4 µM), hits mostly activators. AID 1471, 2008. PC12 HTT-Q103 induced, cytoprotection, ATP luminescence, 40 h. hit rate 0.14% among 230,000; also: nearly all actives have a fitted effect of over 45% in size
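ATP quantification (ATPlite) reports survival of PC12 cells in which tebufenozide, 100 nM final, switches on Htt exon 1 with 103 glutamines linked to GFP; compounds are titrated.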
IMPase Li cell – qHTS Assay for Identifying the Cell-Membrane Permeable IMPase Inhibitors: Potentiation with Lithium | hit rate 0.35% among 210,000 | CHO-M1 cells, IP1 TR-FRET (IP-One), carbachol + lithium | Potency, µM (highest dose often 59.4 µM), actives largely listed as inhibitors;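 also: IP1 builds up when IMPase is blocked and the TR-FRET signal falls; nearly all actives have a fitted effect of over 50% in size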
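CHO-M1, 2000 cells/well, 16–30 h culture; cpd + low Li+, 30 min 37C; lysis with d2-IP1/Eu-anti-IP1 Ab, 10 min RT; TR-FRET 665/620 ratio and 620 channel; AC50 via Hill.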
Numbers stand for hits; - = inactive; ? = inconclusive; . = no result given; [ ] = remark or other dose. Compounds with a hit are over-represented: about 9.4% of the library has one in this group of screens. Unless noted, calls follow the shape of the dose curve; as a rule, active = well fitted curve in the direction sought with a large enough effect; inconclusive = small, poorly fitted or top-dose-only effect, or another doubt; inactive = no such curve, though single readings can be large; an effect the other way counts as inactive or inconclusive.

SMILES	HttQ103 aggreg	IMPase inh	HPGD inh	ALDH1A1 block	HTT ATP protect	IMPase Li cell
CSc1nc(-c2ccco2)nn1C(=O)c1ccccc1	-	-	14.1µM	-	-	-
N#Cc1ccc(CN2CCCC3(CCN(C(=O)c4cc(C(F)(F)F)cc(C(F)(F)F)c4)CC3)C2)cc1	.	.	-	-	-	-
CCOc1ccc(-n2c(-c3ccc(OC)cc3)c[n+]3c2CCCCC3)cc1	7.9µM	-	-	-	-[1.9 µM]	-
CNC1C(O)C(O[C@H]2C(O)[C@@H](OC3OC(CN)=CCC3N)[C@H](N)C[C@@H]2N)OC[C@]1(C)O (stereo partly drawn)	.	.	-	-	-	-
Nc1nnc(Cc2ccc(Cl)c(Cl)c2)s1	5.6µM	-	-	?	-	-
N=C(N)SCCN1CCCCC1	.	.	-	?	-[10 µM]	-
Cc1ccc(S(=O)(=O)Nc2ccc(O)c3ncccc23)cc1	?	.	.	1.3µM	-	-
CCCCCN1N=C(C)CC1=O	-	.	.	0.63µM	-	-
Cc1oc2cc(OCc3cnn(-c4ccccc4)c3)ccc2c(=O)c1Oc1ccccc1F	-	.	-	5µM	-[10 µM]	-
CC(C)NC(=O)N1CC2(CCN(S(=O)(=O)c3ccccc3)CC2)C1	.	.	-	-	?	-
COc1ccc(N2C(=O)CC(Sc3n[nH]c(-c4cccc(C)c4)n3)C2=O)cc1 (stereo not drawn)	-[9.22 µM]	.	.	.	-[10 µM]	.
COc1ccc(CNC(=O)c2cc(-c3cccc(OC)c3)on2)cc1	.	.	.	.	-	.
CCn1c(C)cc(C=C2C(=O)c3ccccc3C2=O)c1C	-[9.22 µM]	.	.	11µM	-[10 µM]	-
Cc1cccc(NC(=S)NNc2ncc(C(F)(F)F)cc2Cl)c1	?	.	-	28.2µM	-[10 µM]	-
O=c1cnc2cnc(Nc3ccccc3)nc2n1C[C@H]1CCCO1	.	.	-	-	?	-
Cc1nnc(SCc2cc([N+](=O)[O-])cc3c2OCOC3)n(N)c1=O	-	.	.	-	-	-
CN(C)c1ccc(C(=S)NCc2ccco2)cc1	-	-	?	5µM	-[10 µM]	-
CCOC(=O)c1sc(NC(=O)c2cc(-c3ccccc3C)nc3ccccc23)c(C#N)c1C	5.62µM	-	15.8µM	8.91µM	-	-
N#Cc1cccc(NC(=O)N2CC3(CCN(C(=O)c4cnccn4)CC3)C2)c1	.	.	-	-	-	-
CC(=O)CSc1nc(-c2cccs2)c(C#N)c(=O)[nH]1	-[9.22 µM]	.	.	-	-[10 µM]	7.94µM
O=c1c(-c2ccccc2)nc2cnc(Nc3ccccc3)nc2n1Cc1cccs1	.	.	.	?	-	?
CCN1C(=O)c2cccc3c(S(=O)(=O)NCC4CCCO4)ccc1c23 (stereo not drawn)	-[9.22 µM]	.	.	.	-[10 µM]	.
Cc1ccc(CCNC(=O)c2ccc(Nc3nc4ccccc4n4nnnc34)cc2)cc1	.	-	.	.	.	.
Cc1c(C#N)c(N=CN(C)C)c(C(=O)c2ccccc2)n1-c1ccc(Br)cc1	-	-	-	-	-	-
Nc1ncnc(Nc2ccccn2)c1[N+](=O)[O-]	?	.	.	-	?	-
SMILES	HttQ103 aggreg	IMPase inh	HPGD inh	ALDH1A1 block	HTT ATP protect	IMPase Li cell
Cc1ccc([C@@H](O)c2cnc(C)n2Cc2ccccc2)cc1	.	.	-	-[13.5 µM]	-[10 µM]	-
Cc1noc(C)c1-c1nc(NC2CCNCC2)c2ccccc2n1	.	.	.	-	-	-
CCOC(=O)C1CCCN(c2c(C(=O)c3ccccc3)cnc3ccc(OC)cc23)C1 (stereo not drawn)	-	.	.	?	-	-
Brc1cc2c(cc1/C=N/Nc1nc(N3CCCC3)nc(N3CCOCC3)n1)OCO2	?	-	-	14µM	-	-
Cc1ccc2[nH]c(=O)c(CN(Cc3cccs3)S(=O)(=O)c3ccc4c(c3)OCCO4)cc2c1	-	.	-	25.1µM	-[10 µM]	-
COc1ccc(S(=O)(=O)N(CC(=O)NCCSc2ccccc2)c2ccc(C)cc2)cc1	.	-	.	.	.	.
C=C(C)C(O)/C=C/c1cccc(OC)c1 (stereo not drawn)	.	.	.	-[13.5 µM]	-[10 µM]	.
CCCCC(=O)Nc1cc2nn(-c3ccc(OCC)cc3)nc2cc1C	.	-	.	.	.	.
Cc1ccc(S(=O)(=O)N(CC(O)Cn2c3ccccc3c3ccccc32)c2cccc(C(=O)NCCO)c2)cc1 (stereo not drawn)	.	-	.	.	.	.
COc1cc(C(c2c(C)[nH][nH]c2=O)c2c(C)[nH][nH]c2=O)ccc1OS(=O)(=O)c1ccccc1	-	-	-	1.6µM	-	-
CCCOc1ccc(C(CC(=O)O)NC(=O)c2sc3ccccc3c2Cl)cc1 (stereo not drawn)	-	.	.	?	-	3.2µM
S=c1nc[nH]c2c1cnn2-c1ccccc1	-[9.22 µM]	.	.	3.2µM	-[10 µM]	.
COc1cccc(/C=N/n2c(-c3cccs3)n[nH]c2=S)c1	-	-	2.24µM	?	-	-
Cc1c(NC(=O)c2cc3c(s2)-c2ccccc2OC3)cccc1[N+](=O)[O-]	-	-	?	14µM	-[10 µM]	-
O=C(c1cc2c(cc1Br)OCCCO2)N1CCCCC1	-	.	2.2µM	-	-[10 µM]	-
COc1ccc(CN=Cc2c(O)[nH]c3ccccc23)cc1	-	.	.	-	-	-
CC(C)CNC1=C(C(=S)Nc2ccccc2)C(=O)CC(C)(C)C1	-	.	-	?	-[10 µM]	-
Cc1[nH]n(-c2ccccc2)c(=S)c1C=Nc1ccc([N+](=O)[O-])cc1	-	.	3.5µM	5.6µM	-[10 µM]	-
CN1CCC(=NNC(=O)c2cn(-c3ccccc3)nc2-c2ccccc2)CC1	-	.	-	1.3µM	-[10 µM]	-
O=C(CCl)NC1CCCc2ccccc21 (stereo not drawn)	-[9.22 µM]	.	.	3.2µM	-[10 µM]	-
CC(C)OC(=O)CSc1nnc(-c2cnccn2)n1-c1ccc(Cl)cc1	-	-	-	10µM	-[10 µM]	-
COc1ccccc1-n1c(-c2ccccc2)c[n+]2c1CCc1ccccc1-2	2.24µM	.	.	-	-	-
Cc1noc(C)c1C(=O)N1CCC[C@@]2(CCN(C(c3ccccc3)c3ccccc3)C2)C1	.	.	-	-	-	-
CN1CCN(c2nc(-c3ccccc3)nc(-c3ccc(F)cc3)c2C#N)CC1	-	.	.	-	.	-
CCCCNC(=O)C1CCC(CNc2c(N3CCC(C)CC3)c(=O)c2=O)CC1 (stereo not drawn)	-[9.22 µM]	.	.	.	-[10 µM]	.
